Source: PubChem BioAssay AID932 (The Scripps Research Institute Molecular Screening Center, 2007)
In all, about 200,000 compounds went through this assay and about 5,100 (2.5%) were called active. Shown is part of a subset that was picked to be rich in actives. A number with no mark means an inactive call.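 The calls were made as follows: active = activation above the screen-wide mean activation plus 3 SD (cut at about 130% in these data); inactive = the rest.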

Assay: potentiators of IFN-gamma driven STAT1 reporter – cell-based, HTS, luciferase reporter, primary screen (AID 932);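 also: raw ratio to IFN-gamma control signal so 100% means no change and 0% no light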
Settings: NIH 3T3 STAT1-luciferase reporter, luminescence, at 5.5 µM, hits give high values, 100% = IFN-gamma alone, no compound
In the case of `CC(=O)c1cccc(CN2CCC(CO)(Cc3ccccc3)CC2)c1`, the activation (% of control) is reported as 96%. For `Nc1nc(SCC(=O)NCCN2CCOCC2)nc2sc3c(c12)CCC3`, the activation (% of control) was 99.3%. For `Cc1ccc(NC(=O)Cn2c(=O)n(CCC(=O)NC3CCN(Cc4ccccc4)CC3)c(=O)c3ccccc32)cc1`, the activation (% of control) was 101%. `O=C(NCCC1=CCCCC1)c1ccc(Cl)c([N+](=O)[O-])c1` gave an activation (% of control) of 110%. For `Cc1nc(C)c(-c2csc(NCCc3ccccc3)n2)s1`, the activation (% of control) was 102%. `Cc1ccnc(NC(=O)c2ccoc2C)c1` gave an activation (% of control) of 127%. With `Cc1ccc(NC(=O)CNCc2ccccn2)cc1S(=O)(=O)N(C)C` the activation (% of control) was 97.7%. `COc1ccc(S(=O)(=O)NCC2CCCN(C(=O)c3occc3C)C2)cc1` (configuration not stated) gave an activation (% of control) of 96.8%. With `COc1ccc(CCNC(=O)/C(C#N)=C2\N=C(NC(=O)c3cccs3)c3ccccc32)cc1` the activation (% of control) was 95.7%. For `CCCC(=O)Nc1nc2ccc(NC(=O)c3c(F)c(F)c(OC)c(F)c3F)cc2s1`, the activation (% of control) was 102%. With `O=C(COC(=O)c1ccccc1C(=O)c1ccccc1)c1ccco1` the activation (% of control) was 103%. In the case of `Cc1ccc2cc3cc(C(=O)N4CCCCCC4)oc3nc2c1`, the activation (% of control) is reported as 169% (active). Work on `COc1cc(C(=O)NCc2ccc3c(c2)cc(C)n3C)cc(OC)c1OC` yielded an activation (% of control) of 89.2%. With `CCCC(=O)Nc1cccc(-c2cn3ccsc3n2)c1` the activation (% of control) was 108%. For `Nc1nc(-c2sc3nc4c(cc3c2N)CCCC4)nc(N2CCOCC2)n1`, the activation (% of control) was 153% (active). `COc1cc(-c2cc(C(=O)OCC(=O)Nc3ccc4c(c3)OCO4)c3ccccc3n2)cc(OC)c1OC` gave an activation (% of control) of 91.2%. In the case of `CCOC(=O)CSc1nc2ccc(C)cc2[nH]1`, the activation (% of control) is reported as 111%. With `COc1ccc(-c2csc(NC(=O)COC(=O)Cc3ccc(Cl)cc3Cl)n2)cc1` the activation (% of control) was 112%. Work on `Cc1ccccc1NC(=O)NC1(C(=O)N2CCCC2)CCCCC1` yielded an activation (% of control) of 99%. With `Cc1nn2cc(-c3ccc(Cl)cc3)cnc2c1Br` the activation (% of control) was 140% (active). In the case of `N/C(=N\OC(=O)c1ccc2c(c1)OCO2)c1ccc(Br)cc1`, the activation (% of control) is reported as 144% (active). For `CN(C)c1ccnc2sc(C(=O)c3ccccc3)c(N)c12`, the activation (% of control) was 153% (active). With `Cc1cccc(/C(N)=N/OC(=O)c2ccccc2Cl)c1` the activation (% of control) was 138% (active). Molecule `COc1ccc(-n2nnnc2SCC(=O)Nc2ccccc2)cc1` has an activation (% of control) of 99.3%. With `Cc1cccc(N2CCN(C(=O)/C=C/c3ccco3)CC2)c1C` the activation (% of control) was 99.5%. `O=C(CSCc1ccc(Cl)cc1)N1CCCCC1` gave an activation (% of control) of 121%. With `O=C(CSc1nnc(-c2cnccn2)n1Cc1ccco1)c1ccc(Cl)c(Cl)c1` the activation (% of control) was 94.7%. For `O=C(CSc1ccccc1)Nc1ccc(NC(=O)c2ccco2)cc1`, the activation (% of control) was 109%. Work on `O=C(/C=C/c1ccco1)Nc1cccc(-c2nc3ccccc3[nH]2)c1` yielded an activation (% of control) of 119%. Molecule `CC1CCN(S(=O)(=O)c2ccc3ncn(CC(=O)N(C)C4CCCCC4)c(=O)c3c2)CC1` has an activation (% of control) of 100%. Molecule `COC(=O)c1ccc(NC(=O)c2ccco2)cc1` has an activation (% of control) of 124%. For `COc1ccc(C2CC(c3cccs3)=NN2c2ccccc2)cc1` (configuration not stated), the activation (% of control) was 93.2%. Molecule `CCOc1ccc(CCN2C(=O)c3cccnc3C2=O)cc1OCC` has an activation (% of control) of 96.9%. With `CN(C)C(=O)CSc1n[nH]c(-c2ccco2)n1` the activation (% of control) was 101%. `COc1ccc(CC(=O)NCc2nnc(SCC(=O)Nc3nccs3)n2C)cc1` gave an activation (% of control) of 91.2%. In the case of `CCCOc1ccc(C(=O)NCCc2ccccc2)cc1`, the activation (% of control) is reported as 76.1%. For `CC(C)(C)C(=O)CSc1nc2ccccc2o1`, the activation (% of control) was 150% (active). For `CCN(c1ccc(NC(=O)COC(=O)CCc2nc3ccccc3n2-c2ccccc2)cc1)C(C)C`, the activation (% of control) was 99.5%. `CCSC1=NCCN1C(=O)c1ccc(S(=O)(=O)N(CC)CC)cc1` showed an activation (% of control) of 95.6%. For `O=C(Nc1ccccc1)c1cccnc1Nc1ccccc1`, the activation (% of control) was 99.2%. Molecule `CC(=O)Nc1ccc(NC(=O)COc2ncnc3ccccc23)cc1` has an activation (% of control) of 93.2%. `Cc1ccc(NC(=O)c2oc3ccccc3c2C)c([N+](=O)[O-])c1` showed an activation (% of control) of 100%. For `Cc1nonc1NC(=O)CSc1nc2ccccc2cc1C#N`, the activation (% of control) was 117%. In the case of `CC(C)(C)C1CCC(=NNC(=O)c2ccc(Br)o2)CC1` (configuration not stated), the activation (% of control) is reported as 121%. With `COCCCNC(=O)Cn1cc(/C=C(\C#N)C(=O)N2CCN(c3ccccc3)CC2)c2ccccc21` the activation (% of control) was 96.8%. `CC(=O)c1cc(C#N)c(N2CCCCC2)nc1C` gave an activation (% of control) of 95.1%. Molecule `Cc1cccc(N=C2NN=C(c3c[nH]c4ccccc34)CS2)c1` has an activation (% of control) of 106%. For `CS(=O)(=O)c1sc2nc(-c3ccccc3)cc(-c3ccccc3)c2c1N`, the activation (% of control) was 104%. For `Cc1nn2c3cc(N4CCOCC4)ccc3nc2c2ccccc12`, the activation (% of control) was 134% (active). `NC(N)=N/N=C/c1ccc(Cl)c([N+](=O)[O-])c1` showed an activation (% of control) of 93.6%. In the case of `Oc1oc(-c2ccccc2Br)nc1/C=N/c1ccccn1`, the activation (% of control) is reported as 131% (active). `O=S(=O)(c1cccc(C(F)(F)F)c1)N1CCN(c2cnccn2)CC1` showed an activation (% of control) of 108%. `c1ccc(-c2[nH]ncc2-c2nc3ccccc3[nH]2)cc1` gave an activation (% of control) of 89.6%. With `Cc1cc(C)nc(N/N=C/c2c(C)oc3ccccc23)n1` the activation (% of control) was 98.5%. In the case of `COc1ccc(C(=O)/C=C/Nc2ccccn2)cc1`, the activation (% of control) is reported as 23.6%. Molecule `COc1ccc(C(=O)Nc2ccc(S(=O)(=O)Nc3onc(C)c3C)cc2)cc1OC` has an activation (% of control) of 104%. Work on `CCOc1ccc(S(=O)(=O)Nc2ccncc2)c(C)c1C` yielded an activation (% of control) of 97%. For `COc1ccccc1-n1c(=S)[nH]c2c(sc(=S)n2-c2ccc(C)cc2C)c1=O`, the activation (% of control) was 97.7%. `CCCCNC(=O)Nc1c(C)cc(SC#N)cc1C` gave an activation (% of control) of 97.9%. Molecule `CCOc1cc(NC(=S)NCc2ccco2)c(OCC)cc1NC(=O)c1ccco1` has an activation (% of control) of 94.2%. Molecule `O=C(Nc1ccncc1)c1c(F)cccc1F` has an activation (% of control) of 105%. With `N#CC(=C1CCCC1)c1nc(-c2ccc(Cl)cc2)cs1` the activation (% of control) was 110%. `O=C(O)c1ccc(NC(=O)c2cccs2)cc1` showed an activation (% of control) of 98.1%. Work on `COc1ccccc1NC(=O)C1=C(C)NC(=O)NC1c1ccc(C)s1` (configuration not stated) yielded an activation (% of control) of 99.8%. In the case of `CCOC(=O)/C(=N\Nc1ccccc1[N+](=O)[O-])c1csc(Nc2ccccc2)n1`, the activation (% of control) is reported as 102%. For `COc1cccc(OCC(=O)NNC(=O)c2cnccn2)c1`, the activation (% of control) was 98.7%. For `COc1ccc2c(c1)CCc1c(C(=O)N3CCc4ccccc4C3)noc1-2`, the activation (% of control) was 96.8%. In the case of `Cc1ccoc1C(=O)Nc1cccc(Oc2ccccc2)c1`, the activation (% of control) is reported as 137% (active). In the case of `COc1ccc(-c2csc(-c3cccs3)n2)cc1OC`, the activation (% of control) is reported as 182% (active). `CC(=O)Nc1ccc(CN2CCN(Cc3ccc(F)c(F)c3)C(CCO)C2)cc1` (configuration not stated) showed an activation (% of control) of 100%. For `COc1cccc(C(=O)Nc2cc3c(cc2Br)OCCCO3)c1`, the activation (% of control) was 141% (active). With `CCOC(=O)c1cc2c(=O)n3ccccc3nc2n(CC(C)C)c1=NC(=O)c1c(-c2c(F)cccc2Cl)noc1C` the activation (% of control) was 89.8%. For `CCn1c(/C=C/c2ccc([N+](=O)[O-])o2)nc2ccccc2c1=O`, the activation (% of control) was 182% (active). `COC(=O)c1cc(NC(=O)C2C3C=CC(C3)C2C(=O)O)cc(C(=O)OC)c1` (configuration not stated) gave an activation (% of control) of 101%. Molecule `O=C(/C=C/c1ccc(Cl)cc1)Nc1ccc(S(=O)(=O)Nc2ncccn2)cc1` has an activation (% of control) of 107%. In the case of `Cc1cc(C)n2nc(C(=O)N3CCN(Cc4ccc5c(c4)OCO5)CC3)nc2n1`, the activation (% of control) is reported as 108%. `CCOC(=O)c1sc(NC(=O)c2ccncc2)nc1C` gave an activation (% of control) of 109%. `O=C(Nc1ccc(Cl)cc1)C1c2cccc[n+]2CC(=O)N1Cc1ccc2c(c1)OCO2` (configuration not stated) gave an activation (% of control) of 101%. Molecule `CN(CCC1CCOCC1)Cc1cn[nH]c1-c1ccc(-c2ccccc2)cc1` has an activation (% of control) of 115%. Molecule `CCCc1c(C)nc2c(Br)cccc2c1Cl` has an activation (% of control) of 97.5%. In the case of `Cc1cc2nc(SCCN3CCOCC3)[nH]c2cc1C`, the activation (% of control) is reported as 152% (active). Molecule `OCCNc1nc2ccccc2[nH]1` has an activation (% of control) of 104%. For `CCOC(=O)c1ccc2c(c1)nc(C)n2CC`, the activation (% of control) was 130% (active). `Cc1ccc(C)c(-n2ccnc2SCC(N)=O)c1` gave an activation (% of control) of 102%. In the case of `O=C(CCSc1ccccc1)N1CCN(c2ccccc2F)CC1`, the activation (% of control) is reported as 135% (active). Molecule `C/C(CCC(=O)OC[C@H]1O[C@H](C#Cc2ccccc2)C=C[C@@H]1Oc1ccc(C)cc1)=N\OC[C@@H](O)[C@H]1O[C@@H]2OC(C)(C)O[C@@H]2[C@H]1O` has an activation (% of control) of 106%. Work on `O=C1COc2ccc(C(=O)COC(=O)c3cccnc3Cl)cc2N1` yielded an activation (% of control) of 109%. For `Cc1cccc(C(=O)N2CCCN(C(=O)c3cccc(C)c3)CC2)c1`, the activation (% of control) was 103%. `COc1ccccc1-c1nc(SC)n[nH]1` showed an activation (% of control) of 103%. Molecule `O=C(CSc1ccc(-c2cccs2)nn1)Nc1ccccc1F` has an activation (% of control) of 104%. `CN(C)CCn1c(=S)[nH]c2ccc(Cl)cc2c1=O` gave an activation (% of control) of 95.1%. In the case of `COc1cc(/C=C2/C(=O)ON=C2C)ccc1OCc1ccccc1F`, the activation (% of control) is reported as 129% (active). Work on `O=C(CSc1nnc(-c2ccco2)n1Cc1ccccc1)NC(=O)NCc1ccco1` yielded an activation (% of control) of 101%. With `COc1ccc(/C=N/Nc2nc3ccccc3c(=O)[nH]2)cc1` the activation (% of control) was 155% (active). For `CCc1ccccc1NC(=O)CSc1nnc(-c2ccncc2)o1`, the activation (% of control) was 99.3%. With `Fc1ccc2c(c1)C(c1cccnc1)=NNC(c1cccs1)=N2` the activation (% of control) was 103%. For `c1ccc(Nc2nc(-c3ccncc3)cs2)nc1`, the activation (% of control) was 193% (active). For `c1ccc(CSc2nnc(-c3ccco3)c(-c3ccco3)n2)cc1`, the activation (% of control) was 97.8%. With `CCCCc1ccc(NC(=S)NCCCN2CCOCC2)cc1` the activation (% of control) was 96.5%. Molecule `COc1cc(NC(=O)CSc2nnc3ccc(-c4ccncc4)nn23)cc(OC)c1` has an activation (% of control) of 104%. Work on `CCOc1cc(/C=N/O)ccc1OCc1ccccc1F` yielded an activation (% of control) of 104%. `COCc1c(C(=O)OCc2c(C)noc2C)oc2ccccc12` gave an activation (% of control) of 100%.
